High-throughput results (PubChem BioAssay)
In the library only some 2.4% were active in any assay of this set; here they are far more common.
D2 PAM-1 – positively modulates the human D2 dopamine receptor allosterically; P14416; HEK293 T-REx D2, calcium flux, EC20 dopamine potentiation; potentiation, % at 10 µM; hit rate 0.34% among 340,000;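 active means potentiation over 3 SD above the plate norm, cut at about 30% in these data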; further: 0% is about no effect
Target sequence (P14416 whole entry, looked up): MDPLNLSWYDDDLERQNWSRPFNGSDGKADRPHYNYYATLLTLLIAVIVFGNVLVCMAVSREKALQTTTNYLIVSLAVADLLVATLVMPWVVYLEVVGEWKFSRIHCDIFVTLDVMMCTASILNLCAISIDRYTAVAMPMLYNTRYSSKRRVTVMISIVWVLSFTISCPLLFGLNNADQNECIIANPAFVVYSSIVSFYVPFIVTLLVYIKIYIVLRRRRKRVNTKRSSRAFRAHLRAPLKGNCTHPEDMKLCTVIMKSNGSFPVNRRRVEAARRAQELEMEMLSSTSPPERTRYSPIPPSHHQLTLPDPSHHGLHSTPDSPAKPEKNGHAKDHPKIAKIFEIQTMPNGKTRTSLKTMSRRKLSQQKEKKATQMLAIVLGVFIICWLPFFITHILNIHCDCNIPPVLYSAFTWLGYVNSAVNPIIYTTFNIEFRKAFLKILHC
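Tetracycline-induced Hek293 Trex D2 cells, force-coupled to calcium, loaded with no-wash calcium dye. Compound added with 180 s kinetic read for agonism, then EC20 dopamine and a further 180 s read for potentiation.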
D2 ag-1 – human D2 receptor agonism in beta-arrestin assay; P14416; DiscoveRx PathHunter D2 beta-arrestin, luminescence, 90 min; 100% = 57 uM dopamine signal; activation, % (test concentration not listed); hit rate 0.084% among 360,000; in the data active means activation above about 40%; inconclusive means between about 15% and that limit
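Agonist mode: compounds alone added to overnight-plated D2 PathHunter cells for 90 min at 37 C, with 57 uM final dopamine (EC100) defining full response. Beta-arrestin recruitment detected by chemiluminescent reagent, read after 1 h at ambient temperature.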
D2 PAM-2 – human D2 receptor positive allosteric modulation | P14416 | DiscoveRx D2 beta-arrestin cells, luminescence, 90 min; 100% = 57 uM dopamine signal | potentiation, % (concentration not given with the values) | hit rate 0.23% among 360,000; in the data active means potentiation above about 50%; inconclusive means mostly about 30% to 49%
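D2 cells co-treated with compound plus 50 nM dopamine (EC20) for 90 min at 37 deg C to detect potentiation. Beta-arrestin recruitment was read as enzyme-fragment luminescence after 1 h at ambient temperature. Full response was set by 57 uM dopamine.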
D2 antag – D2 dopamine receptor (human) antagonism. HEK293 TREx D2 cells, calcium flux, dopamine EC80. AID 485344. P14416. hit rate 2% among 340,000. inhibition, % at 10 µM; in the data active means inhibition above about 30%; inactive means below that, where a call was filed; further: 0% is about no effect
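Tetracycline-induced HEK293 TREx cells expressing D2 receptor forced-coupled to calcium signalling, loaded with no-wash calcium dye. Compounds added and calcium flux read 180 s, then dopamine added at EC80 and read a further 180 s.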
D2 ag-2 – activates the human D2 dopamine receptor | activation, % at 2 µM | HEK293 T-REx D2 cells, calcium flux agonist mode | AID 485358 | hit rate 0.53% among 340,000;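 active means activation over 3 SD above normal in the single-dose calcium agonist read, cut at about 30% in these data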; further: 0% is about no effect
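Agonism is scored from calcium flux in a force-coupled, inducible HEK293 cell line expressing D2, read kinetically for 180 s after compound addition against dopamine controls.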
An asterisk follows results filed as active; ? = inconclusive; nt = not tested or not shown.

SMILES	D2 PAM-1	D2 ag-1	D2 PAM-2	D2 antag	D2 ag-2
Cc1cccc(-n2c(=O)c3c(c4cc(C)ccc4n3C)n(CC(=O)NCC3CCCO3)c2=O)c1 (configuration not stated)	-7	nt	nt	nt	nt
N#Cc1cc(C(=O)c2cc(F)ccc2O)cn(-c2nccs2)c1=O	2	0	-4	34*	116*
Cc1cc(C(=O)N2CCN(C/C=C/c3ccccc3)CC2)no1	1	0	-9	6	1
CCOC(=O)c1sc(NC(=O)CSc2n[nH]c(-c3ccc(Cl)cc3Cl)n2)c(C#N)c1C	31*	-1	-3	6	0
Cn1c(CCN2CCCC2)nc2cc(NS(=O)(=O)c3ccc(F)cc3)ccc21	nt	-1	-42	nt	nt
COc1ccc2cc(CNc3ccc(OC)c(OC)c3)c(=O)n(CC(=O)Nc3ccc(C)cc3)c2c1	4	nt	nt	nt	0
O=[N+]([O-])c1nn(-c2ccc3c(c2)OCCO3)n(O)c1=Nc1ccc(Cl)cc1	-8	6	51*	1	1
CC(C)=CC(=O)N1CCCC(N2CCN(c3ccc(F)cc3)CC2)C1 (configuration not stated)	1	-6	-5	-6	1
O=S(=O)(c1ccc(N=C2NN=C(c3cc(F)ccc3F)CS2)cc1)N1CCOCC1	30*	-3	15	18	0
CC1CC(C)CN(CCOCCSc2ccccc2)C1 (configuration not stated)	-21	-3	-30	65*	-1
O=C(COC(=O)/C=C/C(=O)N1CCN(c2ccccc2)CC1)NC(c1ccccc1)c1ccccc1	-8	-3	-1	69*	0
CCn1c(=O)c2sccc2n2c(CCCC(=O)Nc3ccc(C)cc3)nnc12	-2	nt	nt	nt	-1
CCOc1cc(C)c(S(=O)(=O)NC2CC(C)(C)NC(C)(C)C2)cc1C	4	-2	-7	18	0
COc1ccc(CNCC(O)COc2cccc3c2OC(C)(C)C3)cc1 (configuration not stated)	-32	-5	-46	44*	0
Cc1cc(=O)oc2cc(NC(=O)C(C)Oc3ccc(F)cc3)ccc12 (configuration not stated)	0	-3	-33	35*	0
COC(=O)c1[nH]c2cccc(OC)c2c1NC(=O)CCN1CCN(c2cccc(Cl)c2)CC1	-22	nt	nt	38*	0
CCN(C/C=C/c1ccccc1OC)Cc1ccccc1	-30	1	-26	80*	0
CC1CC(C)CN(S(=O)(=O)c2ccc(NC(=O)C3CSC4(C)CCC(=O)N34)cc2)C1 (configuration not stated)	30*	-3	-1	-11	0
CC(=O)c1ccc(NC(=O)CC2Oc3ccc(C)cc3NC2=O)cc1 (configuration not stated)	10	nt	nt	nt	0
COC(=O)c1ccc(C2CC(=O)Nc3c2c(C)nn3-c2nc(C)cc(C)n2)cc1 (configuration not stated)	10	nt	nt	nt	3
Cc1cc(C(F)(F)F)n(-c2nc(C(=O)O)cs2)n1	-4	1	-4	-3	0
Cc1ccc(OCCCCn2cnc3ccccc32)c(C)c1	2	1	-14	12	0
O=C1C2C3CCC(O3)C2C(=O)N1c1cc(OCC(F)F)cc([N+](=O)[O-])c1 (configuration not stated)	-4	-5	-23	35*	0
Cc1ccc(NC(=S)NC2CC3CCCC(C2)N3Cc2cccs2)cc1 (configuration not stated)	-23	-3	-38	72*	1
COC(=O)C1=C(C)NC2=C(C(=O)CC(C)(C)C2)C1c1ccccn1 (configuration not stated)	33*	0	3	-7	1
SMILES	D2 PAM-1	D2 ag-1	D2 PAM-2	D2 antag	D2 ag-2
CC1=C(C(=O)Nc2ccccc2C)C2(CCCCC2)C(C(N)=O)C(=S)N1 (configuration not stated)	0	-5	-5	38*	1
Cc1cccc(CNC(=O)c2ccc3nc(Cc4ccccc4)oc3c2)c1	-5	nt	nt	nt	1
Cc1ccc(CC(=O)Nc2ncc([N+](=O)[O-])s2)cc1	4	-4	67*	17	2
C=CCn1c(COc2ccccc2)nnc1SC(C)C(=O)N/N=C/c1cc(Cl)ccc1O (configuration not stated)	-4	5	58*	5	-1
CCN1CCN(c2c(S(=O)(=O)c3ccc(C)c(C)c3)cnc3ccc(F)cc23)CC1	-21	-5	-12	37*	-1
CC(=C/c1ccccc1)/C=N/NC(=O)c1ccccn1	-8	0	-11	6	0
CCOc1ccc(NC(=O)CSc2ncc(-c3ccc(F)cc3)n2Cc2ccco2)cc1	21	-2	-10	12	0
CCCCC(=O)Nc1ccc2oc(-c3cccnc3)nc2c1	-7	-3	13	5	-1
CCc1cc(=O)oc2cc(C)cc(OCC(=O)N3CCC(C(=O)NC(C)C)(c4ccccc4)CC3)c12	-13	4	3	53*	1
Cc1cc(C)nc(N/N=C/c2ccccc2)n1	6	-3	-5	44*	1
O=C(O)c1nc(-c2ccccc2)n(-c2ccccc2)n1	-11	-4	-30	-16	0
COc1ccccc1C(=O)Nc1ccnn1C1CCN(Cc2csc(C(C)=O)c2)CC1	-1	-2	-28	32*	1
Cc1cccc(OCC(=O)Nc2ccc3nc(C)sc3c2)c1	34*	-3	-5	-7	-1
COc1ccc(NC(=O)CCc2nnc3n(CC(C)C)c(=O)c4ccccc4n23)cc1	15	nt	nt	nt	0
CN(CC(=O)Nc1ccc(C#N)cc1)Cc1ccc(Cl)c(Cl)c1	-7	-1	-7	-18	0
CC(C)NS(=O)(=O)c1ccc(OCC(=O)N2CCc3ccccc3C2)cc1	5	2	-4	30*	-1
O=S1(=O)NC(=NCc2ccccc2)c2ccccc21	-7	-3	5	30*	0
O=C(Nc1cccnc1Cl)c1ccc(Cl)c([N+](=O)[O-])c1	1	2	14	-7	3
O=C(c1ccc(F)cc1)C1CCN(C(=S)Nc2ccc(F)cc2)CC1	7	-1	-14	47*	1
COc1ccccc1NC(=O)CN1CCN(CC(=O)Nc2ccc(F)cc2)CC1	-2	-3	-5	4	0
CC(C)Oc1ccc(CNC(=O)c2ccc3c(c2)N(C)CCS3)cc1	-19	-1	-16	47*	2
COc1ccc(NC(=O)N(C2CCCCC2)C2CCN(C(C)C)CC2)c(OC)c1	nt	1	11	50*	1
N/C(=N\OC(=O)c1cccc2ccccc12)c1cccc([N+](=O)[O-])c1	-9	?	83*	4	0
Cc1ccccc1NC(=O)c1c(C)oc2ccc(O)c(CN3CCOCC3)c12	11	nt	nt	nt	0
